Results published in PubChem BioAssay AID2289 (National Center for Advancing Translational Sciences (NCATS), 2010).
The whole screen tested about 340,000 compounds, of which about 3,300 (0.97%) were called active. Another 9% or so got no clear call; they are omitted. Calls follow the shape of the dose curve; as a rule, active = well fitted inhibition curve with a large enough effect; inconclusive = small, poorly fitted or top-dose-only effect, or effect the other way; inactive = flat fitted curve, though single readings scatter. Some of the results follow.

Experiment: qHTS Assay for Modulators of miRNAs and/or Inhibitors of miR-21; also: nearly all actives have a fitted effect of over 55% in size
Conditions: HeLa miR-21-FLuc reporter, luciferase luminescence, 48 h; actives lower the signal
Method in brief: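 Luminescence from a firefly luciferase reporter carrying a miR-21 binding site downstream, stably expressed under a CMV promoter in HeLa cells that make miR-21 endogenously, reports miRNA modulation after 48 h compound exposure up to approximately 40uM final.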
Potency is read from the fitted curve at half-maximal effect.

Potency, active:
Clc1ccc(OCc2noc(-c3ccsc3)n2)c(Cl)c1 4.14 µM
COc1ccccc1-c1nc(COc2ccc(Cl)cc2Cl)no1 7.36 µM
COc1ccccc1/C=C/C=N/n1c(-c2ccccn2)n[nH]c1=S 8.26 µM
CCOC(=O)c1c(C)oc2cc(Cl)c(O)c(CN(C)C)c12 14.7 µM
O=C(N/N=C/c1ccc(Br)cc1)c1ccc(Br)o1 3.29 µM
C/C(=N/NC(=O)c1ccc(Br)o1)c1ccc(C)o1 10.4 µM
COc1ccccc1OCc1nc(-c2cccc(C)c2)no1 6.56 µM
COc1cccc(-c2noc(COc3ccccc3Cl)n2)c1 16.5 µM
Cc1ccc(OCc2nc(-c3ccccc3)no2)cc1 5.21 µM
CSc1nc(O)c(/C=C2\C=Nc3ccccc32)[nH]1 16.5 µM
COc1cc(/C=C2\OC(=O)c3c(OC)cccc32)ccc1O 7.36 µM
COc1cccc2c1C(=O)O/C2=C/c1ccc2c(c1)OCO2 0.233 µM
COc1ccc(/C=C2\OC(=O)c3c(OC)cccc32)cc1OC 2.93 µM
COc1cccc(/C=N/NC(=O)c2cccc(N3CCCC3=O)c2)c1 5.85 µM
c1csc(-c2nc(N3CCCCC3)no2)c1 2.93 µM
CCOC(=O)c1sc(=NC(=O)c2ccccc2Br)n(C)c1C 1.04 µM
CCOC(=O)c1sc(=NC(=O)c2cccs2)n(C)c1C 0.293 µM
Cc1ccc2c(c1)sc(=NC(=O)c1cccs1)n2C 0.0521 µM
CCOC(=O)c1sc(=NC(=O)c2ccc(Cl)s2)n(C)c1C 0.233 µM
O=C(NC(N1CCOCC1)C(Cl)(Cl)Cl)c1ccco1 (centres undefined) 2.93 µM
O=C(CCc1ccc(S(=O)(=O)NC2CCCCC2)cc1)NCc1ccccn1 7.36 µM
Cc1cc(-n2c(SCc3ccccc3F)nc3[nH]ncc3c2=O)ccc1Cl 4.65 µM
O=c1c2c3c(sc2ncn1-n1cccc1)CCCCC3 11.7 µM
COc1ccc(OC)c2nc(-c3ccc4c(c3)OCO4)ccc12 0.736 µM
Cc1c(C(=O)c2ccccc2)oc2ccc3ccccc3c12 2.93 µM
CC(=O)c1cc2c(C)c(C(=O)c3ccccc3)oc2cc1O 0.521 µM
CCN(CC)S(=O)(=O)c1ccc(-c2cn3ccc(C)cc3n2)cc1 0.927 µM
Cc1cc(/C=C(\C#N)C(=O)Nc2ccccc2F)c(C)[nH]1 0.521 µM
O=C(NCCSc1ccccc1)c1ccccc1Cl 1.65 µM
Cc1ccccc1SCCNC(=O)c1ccccc1Br 16.5 µM
COC(=O)c1sc(NC(=O)COc2ccccc2)nc1C 7.36 µM
COC(=O)c1sc(NC(=O)CSc2nnnn2C)nc1C 6.56 µM
CCOC(=O)c1sc(Nc2ccccc2)nc1C 4.14 µM
CNc1nc(C)c(C(=O)OCc2ccccc2)s1 16.5 µM
CCOC(=O)c1sc(Nc2ccccc2Cl)nc1C 4.65 µM
CCOC(=O)c1sc(NC(=O)c2ccccc2OC)nc1C 0.261 µM
Cc1ccccc1C(=O)N/N=C/c1ccsc1C 2.33 µM
Cc1ccccc1/C=N/NC(=O)c1sccc1C 1.47 µM
O=C(c1cc(-c2ccc(Cl)cc2)on1)N1CCCCCC1 1.47 µM
O=C(c1cc(-c2ccc(Cl)cc2)on1)N1CCCC1 0.521 µM
CCC1CCCCN1C(=O)c1cc(-c2ccc(Cl)c(Cl)c2)on1 (centres undefined) 7.36 µM
c1ccc(-c2cc(-c3ccccc3)on2)cc1 1.04 µM
O=C(c1ccccc1-c1nc(-c2ccccc2)no1)N1CCCC1 18.5 µM
O=C(c1cc(-c2ccccc2)on1)N1CCCCCC1 3.29 µM
COc1ccccc1CCC(=O)Nc1ccc(C)cc1Cl 16.5 µM
Cc1ccc(Sc2ncccc2COC(=O)NC(C)C)cc1 16.5 µM
O=C1N=C(N2CCOCC2)S/C1=C\C=C/c1ccccc1 10.4 µM
Nc1ccccc1-c1nc2ccccc2s1 5.85 µM
Nc1ccc(-c2nc3ccccc3s2)cn1 1.47 µM
CCOC(=O)c1ccc(N2Cc3ccccc3C2=NC(=O)c2cccs2)cc1 3.29 µM
N#Cc1ccc(N2Cc3ccccc3C2=NC(=O)c2cccs2)cc1 8.26 µM
Cc1ccc2[nH]c3c(=S)nc[nH]c3c2c1 3.69 µM
Cc1cc(C(=O)N/N=C/c2cccc([N+](=O)[O-])c2)c(C)n1-c1ccccc1 6.56 µM
CC(C)c1ccc(NC(=O)c2ccccc2NC(=O)C2CC=CCC2C(=O)O)cc1 (centres undefined) 3.69 µM
O=C(Nc1ccc(Cl)c(Cl)c1)c1ccccc1NC(=O)C1CC=CCC1C(=O)O (centres undefined) 6.56 µM
CN(C)C=NC(=O)c1cc(C(=O)c2ccc(C(C)(C)C)cc2)c[nH]1 0.927 µM
Cn1c(CSc2ccccc2)c(C#N)c2ccccc21 14.7 µM
Cc1ccc(Nc2nc(/N=C/N(C)C)n[nH]2)cc1C 7.36 µM
Cc1ccc(Nc2nc(/N=C/NO)n[nH]2)cc1C 1.85 µM
COCn1c(-c2ccc(OC)cc2)nc2ccccc21 3.69 µM
C=CCn1c(-c2ccc(N)cc2)nc2ccccc21 4.65 µM
COCn1c(COc2ccc3ccccc3c2)nc2ccccc21 2.07 µM
O=C(c1cc(-c2ccccc2O)on1)N1CCCCCC1 2.07 µM
O=C(c1cc(-c2ccccc2O)on1)N1CCOCC1 13.1 µM
O=C(c1cc(-c2ccccc2O)on1)N1CCCCC1 0.826 µM
Cc1ccc2c(c1)NC(=O)CC(c1ccccc1)=N2 13.1 µM
CSc1ccc(/C=C/C(=O)c2c(O)cc(C)oc2=O)cc1 13.1 µM
Cc1ccc(NC(=O)CCCNC(=O)c2ccc(Cl)cc2)c(O)c1 16.5 µM
[O-]/[N+](=C\C=C\c1ccccc1)c1ccccc1 1.85 µM
